{"source": "the supplement of paper PMC8728848", "binders": {"B1": {"name": "LlpA1 (Pseudomonas fluorescens), Q4KHC3 (protein)", "chain": "MGSSHHHHHHSSGLVPRGSHMAWIRYDFTDNGSSVLPARYYMAPNQYLQSPNKRFKLLFQADGNLALYDGAQLAWVADQNTPFTNVSKGNKKDPMMVFMNYGFVLDDPLRGRIWSTTPSDPTMGSREDASLRAFTQVQDDGNIVTVDTIPHWYAPNGRVFTPAVGAAMIIGGTTELVPGQFYSAGEHSLVFQGDGNLVVYGPNSSVIWATYTQNKGGVRCVMQEDGNLVIYAANNGVVWQSGTGGHPGATIRLQANGSFTIVTERPVWARFGYTPTIKPPRVFYPDHKWKTGSYTWNNVF"}}, "experiment_in_all_cases": "glycan array binding signal (z-score within array); higher = stronger binding", "conditions_in_all_cases": "glycan notation: IUPAC condensed, linker removed", "key": {"[1]": {"target": "Gal(b1-4)GlcNAc(b1-3)Gal(b1-4)GlcNAc(b1-3)[Gal(b1-4)GlcNAc(b1-3)Gal(b1-4)GlcNAc(b1-6)]GalNAc", "in_short": "(§1)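 Columns mapping to the same glycan were averaged after glycan names were converted to IUPAC-condensed notation. The data come from 3228 arrays in the Consortium for Functional Glycomics database, limited to those with an available protein sequence. Binding is reported as a within-array Z-score averaged across arrays of one protein sequence and across linkers.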"}, "[2]": {"target": "Gal(b1-4)GlcNAc(b1-3)GalNAc", "in_short": "as §1"}, "Gal3S(b1-4)Glc6S": {"target": "Gal3S(b1-4)Glc6S", "in_short": "as §1"}, "[3]": {"target": "Gal3S(b1-4)[Fuc(a1-3)]Glc", "in_short": "as §1"}, "Gal4S(b1-4)GlcNAc": {"target": "Gal4S(b1-4)GlcNAc", "in_short": "as §1"}, "Gal6S(b1-4)GlcNAc": {"target": "Gal6S(b1-4)GlcNAc", "in_short": "as §1"}, "[4]": {"target": "GalNAc(b1-3)Gal(a1-6)Gal(b1-4)Glc", "in_short": "as §1"}, "GalNAc(b1-4)GlcNAc6S": {"target": "GalNAc(b1-4)GlcNAc6S", "in_short": "as §1"}, "GalNAc6S(b1-4)GlcNAc": {"target": "GalNAc6S(b1-4)GlcNAc", "in_short": "as §1"}, "Glc(a1-4)Glc": {"target": "Glc(a1-4)Glc", "in_short": "as §1"}, "Glc(b1-4)Glc": {"target": "Glc(b1-4)Glc", "in_short": "as §1"}, "[5]": {"target": "GlcNAc(b1-3)Gal(b1-4)GlcNAc(b1-3)Gal(b1-4)GlcNAc(b1-3)Gal(b1-4)GlcNAc(b1-2)Man(a1-3)[GlcNAc(b1-3)Gal(b1-4)GlcNAc(b1-3)Gal(b1-4)GlcNAc(b1-3)Gal(b1-4)GlcNAc(b1-2)Man(a1-6)]Man(b1-4)GlcNAc(b1-4)[Fuc(a1-6)]GlcNAc", "in_short": "as §1"}, "GlcNAc(b1-4)GlcNAc": {"target": "GlcNAc(b1-4)GlcNAc", "in_short": "as §1"}, "Kdn(a2-3)Gal(b1-3)GlcNAc": {"target": "Kdn(a2-3)Gal(b1-3)GlcNAc", "in_short": "as §1"}, "[6]": {"target": "Man(a1-2)Man(a1-3)[Man(a1-2)Man(a1-6)]Man(a1-6)[Man(a1-2)Man(a1-2)Man(a1-3)]Man(b1-4)GlcNAc(b1-4)GlcNAc", "in_short": "as §1"}, "[7]": {"target": "Man(a1-3)[Man(a1-6)]Man(b1-4)GlcNAc(b1-4)[Fuc(a1-6)]GlcNAc", "in_short": "as §1"}, "[8]": {"target": "Neu5Ac(a2-3)Gal(b1-3)]Neu5Ac(a2-3)Gal(b1-4)]GlcNAc", "in_short": "as §1"}, "[9]": {"target": "Neu5Ac(a2-3)Gal(b1-4)GlcNAc(b1-3)Gal(b1-4)GlcNAc(b1-3)Gal(b1-4)GlcNAc(b1-2)Man(a1-3)[Neu5Ac(a2-3)Gal(b1-4)GlcNAc(b1-3)Gal(b1-4)GlcNAc(b1-3)Gal(b1-4)GlcNAc(b1-2)Man(a1-6)]GalNAc", "in_short": "as §1"}, "[10]": {"target": "Neu5Ac(a2-3)Gal(b1-4)GlcNAc(b1-3)GalNAc", "in_short": "as §1"}, "[11]": {"target": "Neu5Ac(a2-3)Gal(b1-4)[Fuc(a1-3)]GlcNAc(b1-3)GalNAc", "in_short": "as §1"}, "[12]": {"target": "Neu5Ac(a2-6)Gal(b1-3)GlcNAc(b1-3)[Gal(b1-4)GlcNAc(b1-6)]Gal(b1-4)Glc", "in_short": "as §1"}, "[13]": {"target": "Neu5Ac(a2-6)Gal(b1-4)GlcNAc(b1-2)Man(a1-3)[GlcNAc(b1-2)Man(b1-4)GlcNAc(b1-2)Man(a1-6)]Man(b1-4)GlcNAc(b1-4)GlcNAc", "in_short": "as §1"}, "[14]": {"target": "Neu5Ac(a2-6)Gal(b1-4)GlcNAc(b1-2)Man(a1-3)[GlcNAc(b1-4)][Neu5Ac(a2-6)Gal(b1-4)GlcNAc(b1-2)Man(a1-6)]Man(b1-4)GlcNAc(b1-4)GlcNAc", "in_short": "as §1"}, "[15]": {"target": "Neu5Ac(a2-6)Gal(b1-4)GlcNAc(b1-6)[Gal(b1-3)]GalNAc", "in_short": "as §1"}, "[16]": {"target": "Neu5Ac(a2-6)GalNAc(b1-4)GlcNAc6S", "in_short": "as §1"}, "[17]": {"target": "Neu5Ac(a2-8)Neu5Ac(a2-3)Gal(b1-4)GlcNAc", "in_short": "as §1"}, "[18]": {"target": "Neu5Ac(a2-8)Neu5Gc(a2-3)Gal(b1-4)GlcNAc", "in_short": "as §1"}}, "note": "About 410 targets per protein were measured; listed, in parts, are those with the strongest signals and a random draw of the rest."}
{"binder": "B1", "values": [{"measurement": "glycan array binding signal (z-score)", "setting": "[1]", "value": 2.36}, {"measurement": "glycan array binding signal (z-score)", "setting": "[2]", "value": -0.927}, {"measurement": "glycan array binding signal (z-score)", "setting": "Gal3S(b1-4)Glc6S", "value": -0.494}, {"measurement": "glycan array binding signal (z-score)", "setting": "[3]", "value": -0.518}, {"measurement": "glycan array binding signal (z-score)", "setting": "Gal4S(b1-4)GlcNAc", "value": 0.315}, {"measurement": "glycan array binding signal (z-score)", "setting": "Gal6S(b1-4)GlcNAc", "value": 0.079}, {"measurement": "glycan array binding signal (z-score)", "setting": "[4]", "value": 0.158}, {"measurement": "glycan array binding signal (z-score)", "setting": "GalNAc(b1-4)GlcNAc6S", "value": 1.64}, {"measurement": "glycan array binding signal (z-score)", "setting": "GalNAc6S(b1-4)GlcNAc", "value": 1.35}, {"measurement": "glycan array binding signal (z-score)", "setting": "Glc(a1-4)Glc", "value": 0.211}, {"measurement": "glycan array binding signal (z-score)", "setting": "Glc(b1-4)Glc", "value": -1.02}, {"measurement": "glycan array binding signal (z-score)", "setting": "[5]", "value": 1.27}, {"measurement": "glycan array binding signal (z-score)", "setting": "GlcNAc(b1-4)GlcNAc", "value": 0.141}, {"measurement": "glycan array binding signal (z-score)", "setting": "Kdn(a2-3)Gal(b1-3)GlcNAc", "value": -0.948}, {"measurement": "glycan array binding signal (z-score)", "setting": "[6]", "value": 0.448}, {"measurement": "glycan array binding signal (z-score)", "setting": "[7]", "value": -0.367}, {"measurement": "glycan array binding signal (z-score)", "setting": "[8]", "value": 0.082}, {"measurement": "glycan array binding signal (z-score)", "setting": "[9]", "value": 2.75}, {"measurement": "glycan array binding signal (z-score)", "setting": "[10]", "value": -0.31}, {"measurement": "glycan array binding signal (z-score)", "setting": "[11]", "value": 0.206}, {"measurement": "glycan array binding signal (z-score)", "setting": "[12]", "value": -0.201}, {"measurement": "glycan array binding signal (z-score)", "setting": "[13]", "value": 2.45}, {"measurement": "glycan array binding signal (z-score)", "setting": "[14]", "value": -0.209}, {"measurement": "glycan array binding signal (z-score)", "setting": "[15]", "value": 0.228}, {"measurement": "glycan array binding signal (z-score)", "setting": "[16]", "value": -0.028}, {"measurement": "glycan array binding signal (z-score)", "setting": "[17]", "value": -0.552}, {"measurement": "glycan array binding signal (z-score)", "setting": "[18]", "value": 8.89}]}
